UGM FP inh – Mtb UDP-galactopyranose mutase inhibition | inhibition, % at 10 µM | purified UGM, fluorescence polarization probe displacement | P9WIQ1 | AID 504406 | hit rate 0.06% among 320,000; in the data active means inhibition above about 10%, passing the limit was not always enough
GDH-TPI counter – counter-screen for M. tuberculosis FBA inhibitors: GDH-TPI coupled enzymes. inhibition, % at 4.8 µM. GDH-TPI coupled enzyme counterscreen, NADH absorbance. hit rate 1.2% among 360,000; in the data active means inhibition above about 30%;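 further: 0% = DMSO wells and 100% = wells lacking the enzyme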
Rv3671c protease – Rv3671c (M. tuberculosis) protease inhibition; inhibition, % at 5.96 µM; hit rate 0.048% among 320,000; in the data active means inhibition above about 38%;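 further: extracellular domain of Rv3671c used as enzyme; 0% = enzyme with DMSO and 100% = no enzyme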
Mtb bLac sens – beta-lactam sensitization of Mtb H37Rv; M. tuberculosis H37Rv growth with meropenem, percent inhibition; inhibition, % at 25 µM; hit rate 0.27% among 330,000;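 further: growth measured after seven days incubation then overnight dye step; 0% = bacteria only wells and 100% = bacteria with antibiotic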
Mtb FBA inh – Mtb fructose-bisphosphate aldolase inhibition; P9WQA3; purified M. tuberculosis FBA, fluorescence read-out; inhibition, % at 1 µM; hit rate 2.3% among 360,000; in the data active means inhibition above about 27%;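 further: 0% = vehicle and 100% = reference inhibitor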
RecA splice inh – inhibitors of M. tuberculosis RecA intein splicing; hit rate 0.75% among 290,000; inhibition, % (test concentration not listed); cell-free RecA intein splicing, fluorescence; in the data active means inhibition above about 30%;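 further: 0% = vehicle wells and 100% = reference inhibitor control wells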
GFP chromophore – counter-screen GFP chromophore formation inhibition. shares compounds with RecA splice inh. cell-free GFP chromophore formation, fluorescence. EC50, µM. hit rate 83% among 2,100. AID 434968
* marks the source's active call; other numbers are inactive results. Rows were chosen to be rich in hits. Some 4% of all compounds tested hit in one or more screens of this group. Unless noted, how the calls were made is not given here.

Results for Cc1ccc(NC(=O)Cn2c(=O)cnc3ccccc32)cc1S(=O)(=O)N1CCOCC1 ?
UGM FP inh: -1.5; GDH-TPI counter: 21.7; Rv3671c protease: 4.0; Mtb bLac sens: 3.3; Mtb FBA inh: 9.5

Results for O=C(CN1CCN(Cc2ccccc2)CC1)NCCNc1ccc([N+](=O)[O-])cn1 ?
UGM FP inh: 0.0; GDH-TPI counter: 23.2; Rv3671c protease: -6.4; Mtb bLac sens: 3.3; Mtb FBA inh: -0.1; RecA splice inh: 0.0

How did O=C(NN=c1c(=O)c2ccccc2c1=O)c1ccccc1 do in these assays?
UGM FP inh: 1.0; GDH-TPI counter: 15.5; Rv3671c protease: -143.8; Mtb bLac sens: 8.8; Mtb FBA inh: -4.1; RecA splice inh: 91.3*; GFP chromophore: 5.21*

What do the screens show for `O=C(Nc1ccccc1)Nc1ccc(O)c2ccccc12`?
UGM FP inh: 3.1; Rv3671c protease: -48.0; Mtb bLac sens: 6.7; RecA splice inh: 60.0*; GFP chromophore: 3.01*

Results for Cc1cc(=O)c2cc(C(=O)c3ccccc3)ccc2[nH]1 ?
UGM FP inh: -2.9; GDH-TPI counter: 8.1; Rv3671c protease: -1.1; Mtb bLac sens: 7.3; Mtb FBA inh: 1.3; RecA splice inh: -2.9

What do the screens show for `COCc1[nH]nc2c1C(c1ccc(OC)c(OC)c1)C(C#N)=C(N)O2` (stereo unspecified)?
UGM FP inh: -1.2; GDH-TPI counter: 8.6; Rv3671c protease: 0.9; Mtb bLac sens: -8.1; Mtb FBA inh: 3.5; RecA splice inh: 55.9*; GFP chromophore: 31.5*

Results for Brc1ccc2nc(-c3c[nH]c4ccccc34)cn2c1 ?
UGM FP inh: -0.9; GDH-TPI counter: 6.6; Rv3671c protease: -3.0; Mtb bLac sens: 16.2; Mtb FBA inh: -1.9; RecA splice inh: 4.3

Results for CC(=O)C1[C@H](N(C)C)CC2C3CC=C4CC(O)CC[C@]4(C)C3CC[C@@]21C (stereo partly specified) ?
UGM FP inh: -1.3; GDH-TPI counter: 6.0; Rv3671c protease: -3.5; Mtb bLac sens: -7.5; Mtb FBA inh: 1.9; RecA splice inh: 1.4

How did COc1ccc(OC)c(NC(=O)Nc2ccc(O)c3ccccc23)c1 do in these assays?
UGM FP inh: 1.3; GDH-TPI counter: 3.1; Rv3671c protease: -96.3; Mtb bLac sens: 3.9; Mtb FBA inh: 5.0; RecA splice inh: 77.8*; GFP chromophore: 1.24*

What do the screens show for `Cc1cccn2cc(-c3ccc(NC(=O)Cc4ccccc4)cc3)nc12`?
UGM FP inh: -1.2; GDH-TPI counter: -2.0; Rv3671c protease: 0.7; Mtb bLac sens: -0.2; Mtb FBA inh: 9.6; RecA splice inh: -1.5

How did CC(C)(C)c1[nH]nc2c1C(c1ccsc1)C(C#N)=C(N)O2 (stereo unspecified) do in these assays?
UGM FP inh: 1.3; GDH-TPI counter: 1.3; Rv3671c protease: -12.2; Mtb bLac sens: -3.6; Mtb FBA inh: 7.3; RecA splice inh: 26.5

Results for CCOC(=O)c1c(NC(=O)/C=C/C(=O)O)sc(C)c1-c1ccc(C)c(C)c1 ?
UGM FP inh: 0.9; GDH-TPI counter: 14.0; Rv3671c protease: -4.1; Mtb bLac sens: -4.7; Mtb FBA inh: 0.7; RecA splice inh: 78.2*; GFP chromophore: 13.9*

What do the screens show for `Cc1ccc(NC(=O)C2CCN(C(=O)c3ccco3)CC2)cc1C`?
UGM FP inh: 0.6; GDH-TPI counter: 4.5; Rv3671c protease: -0.7; Mtb bLac sens: -2.6; Mtb FBA inh: 2.5; RecA splice inh: 2.4

Results for Cc1cc(C)cc(C(O)c2ncc(-c3ccc(C(F)(F)F)cc3)[nH]2)c1 (stereo unspecified) ?
GDH-TPI counter: -5.3; Mtb FBA inh: 3.9

How did Cn1cccc1-c1nc2ccc(NC(=O)c3ccco3)cc2[nH]1 do in these assays?
UGM FP inh: -0.7; GDH-TPI counter: 27.1; Rv3671c protease: 5.5; Mtb bLac sens: -11.8; Mtb FBA inh: -0.4; RecA splice inh: -5.3

How did O=C(O)C1C(c2ccccc2)c2ccccc2C(O)C1CO (stereo unspecified) do in these assays?
GDH-TPI counter: 10.2; Mtb FBA inh: 1.4

How did O=C(CN1C(=O)S/C(=C\C=C\c2ccccc2)C1=O)Nc1ccccc1C(=O)O do in these assays?
UGM FP inh: -1.6; GDH-TPI counter: 35.4*; Rv3671c protease: -19.6; Mtb bLac sens: 1.4; Mtb FBA inh: -1.9; RecA splice inh: 60.2*; GFP chromophore: 10.3*

What do the screens show for `Cc1ccc(NC2=C(NC(=O)c3ccccc3)C(=O)c3ccccc3C2=O)cc1Cl`?
UGM FP inh: -1.4; GDH-TPI counter: 12.4; Rv3671c protease: -69.3; Mtb bLac sens: 88.1; Mtb FBA inh: -5.6; RecA splice inh: 70.4*; GFP chromophore: 6.45*
